High-throughput results deposited in PubChem by National Center for Advancing Translational Sciences (NCATS).
Most compounds without a hit are left out; they make up all but 11% or so of the library.
Tau ThT inhib: blocks human tau fibril formation measured by thioflavin T; 270,000 compounds, 2.1% hits; Potency, µM (top dose mostly 57.4 µM), for the others: at the top dose activity, negative = inhibition, most hits filed as inhibitors; recombinant tau K18 P301L, heparin-induced fibrillization, ThT fluorescence; further: potency means the concentration at half of the fitted maximal effect; nearly all actives have a fitted effect of over 55% in size
Target sequence (P10636 561-689 P618L limits assumed): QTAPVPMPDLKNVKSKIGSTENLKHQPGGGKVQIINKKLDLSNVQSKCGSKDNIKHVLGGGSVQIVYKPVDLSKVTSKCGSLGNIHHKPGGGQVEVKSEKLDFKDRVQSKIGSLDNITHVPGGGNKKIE
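Heparin-induced fibrillization of the P301L-mutant K18 repeat-domain fragment of human tau was followed by ThT binding in quantitative high-throughput format.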
Tau fluor counter: counter-screen for tau fibril formation inhibitors. tau K18 P301L Alexa594 fluorescence, heparin fibrillization. Potency, µM (highest dose often 57.7 µM), for inactives: top-dose activity change, negative = decrease. 280,000 compounds, 0.93% hits; further: potency means the concentration at half of the fitted maximal effect; nearly all actives have a fitted effect of over 55% in size
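Human tau K18 P301L (15 uM unlabeled, 0.24 uM Alexa 594-labeled) in 100 mM sodium acetate pH 7 with 20 uM heparin, 6 hr at 37 C. ThT 30 uM added, 1 hr ambient; Alexa 594 FP and total fluorescence read at 555/632 nm.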
Sfp PPTase inh: Sfp phosphopantetheinyl transferase inhibition. Q9F4F7. Biochemical Sfp PPTase activity, qHTS. Potency, µM, without a hit: largest response in the series, negative = inhibition, actives largely listed as inhibitors. 310,000 compounds, 3.5% hits. AID 1490;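 further: the enzyme is Sfp with the accession as filed and its product quenches rhodamine fluorescence; potency means the concentration at half of the fitted maximal effect; 0% = enzyme reaction without inhibitor and -100% = no enzyme wells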
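Fluorescence-quenching assay with 15 nM Sfp, 5 uM rhodamine-CoA and 12.5 uM BHQ-2-labelled ybbR peptide in pH 7.6 Hepes/MgCl2 buffer. Enzyme was pre-incubated with compound for 15 min at room temperature. Rate was taken from the 30-min fluorescence change (525/598 nm).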
Tau FP inhib: inhibitors of human tau fibril formation | P10636 | Potency, µM (top dose mostly 57.7 µM), for the others: at the top dose activity, negative = inhibition, actives largely listed as inhibitors | K18 P301L tau heparin fibrillization, Alexa594 FP, 6 h | 280,000 compounds, 0.39% hits; further: potency means the concentration at half of the fitted maximal effect; nearly all actives have a fitted effect of over 55% in size
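K18 P301L tau (15 uM unlabeled/0.24 uM Alexa 594-labeled, final) + compound + heparin 20 uM final; 100 mM NaOAc pH 7; 6 hr 37 C; ThT 30 uM final added, 1 hr RT; FP ex 555/em 632 nm.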
Coupling enz: coupling enzyme interference in Giardia aldolase counter-screen; coupling enzyme system counterscreen, AmpLite Red fluorescence; activity change, negative = inhibition, % at 58.2 µM, hits read low; 290,000 compounds, 0.67% hits; AID 2472; in the data active means activity change below about -30%
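Fluorescence at 525 nm excitation and 598 nm emission measured inhibition of the coupled detection system without aldolase. Compounds (at 57.5 uM final) were preincubated 10 min at room temperature with coupling enzyme reagent before a 20 min substrate/AmpLite Red step.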
G9a block: inhibitors of human histone lysine methyltransferase G9a | 350,000 compounds, 8.8% hits | Q96KQ7 | G9a H3K9 monomethylation, AlphaScreen, 2 h | Potency, µM (series often up to 102 µM), inactives show top-dose activity, negative = inhibition, usual class: inhibitors; further: potency means the concentration at half of the fitted maximal effect; nearly all actives have a fitted effect of over 75% in size
Target sequence (Q96KQ7 913-1193 limits assumed): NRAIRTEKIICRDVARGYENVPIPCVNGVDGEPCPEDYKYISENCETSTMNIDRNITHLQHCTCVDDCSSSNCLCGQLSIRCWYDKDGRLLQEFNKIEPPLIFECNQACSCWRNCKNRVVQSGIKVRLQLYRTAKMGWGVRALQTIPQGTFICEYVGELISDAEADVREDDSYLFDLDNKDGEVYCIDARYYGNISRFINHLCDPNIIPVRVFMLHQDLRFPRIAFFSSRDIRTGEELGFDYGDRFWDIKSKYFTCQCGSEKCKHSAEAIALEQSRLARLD
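Step 1: enzyme (final 20 nM) with compound, 15 min RT. Step 2: substrate peptide 500 nM and SAM 20 uM, 2 h RT. Step 3: anti-H3K9me1 antibody and AlphaScreen beads, 10 min, then plate read.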
Starred values were filed as active, the others as inactive; ? = inconclusive; nt = no result given; [ ] = another dose, or the depositor's remark. Unless noted, the call rests on the fitted dose curve; in most records, active means well fitted curve in the direction sought with a large enough effect; inconclusive means small, poorly fitted or top-dose-only effect, or another doubt; inactive means no such curve, though single readings can be large; an effect the other way counts as inactive or inconclusive. Unless noted, on the % scale 0 is the no-effect control and ±100 the full control effect.

SMILES | Tau ThT inhib | Tau fluor counter | Sfp PPTase inh | Tau FP inhib | Coupling enz | G9a block
Cn1cccc1/C=N/N1CCN(Cc2ccccc2Cl)CC1 | -13% | -11% | 56µM* | 0% | -8 | 28µM*
CCOc1ccc(NC(=O)c2ccc(-c3nc(COc4ccccc4)c(C)o3)cc2)cc1 | -8% | 4% | nt | -10% | nt | -3%[59 µM]
CCOC(=O)/C=C/C(=O)N1CCc2ccccc21 | -7% | 1% | 18% | -2% | 2 | 12%[0.501 µM]
CC1(CC(=O)Nc2ccccc2)NC(=S)N(c2ccccc2)N1 (centres undefined) | -17% | -9% | ? | 7% | 0 | ?
COc1ccccc1N1CCN(C(c2ccccc2)c2nnc(-c3ccccc3Cl)o2)CC1 (centres undefined) | -7% | -16% | nt | 4% | nt | -12%[59 µM]
O=C(Nc1cccc2ncccc12)c1ccc(F)cc1 | 3% | 2% | 25% | 0% | 1 | 23%[59 µM]
O=C(O)c1ccccc1CSc1nc2ccccc2[nH]1 | nt | nt | 6% | nt | -1 | 50µM*
Cc1ccc(S(=O)(=O)Cn2nnnc2CN(Cc2ccco2)Cc2cccs2)cc1 | -16% | -15% | 14% | -2% | -2 | 20µM*
COc1cc(/C=N/n2c(-c3cc(C)[nH]n3)n[nH]c2=S)cc(OC)c1OC | -18% | -9% | 32µM* | -4% | 2 | 2.5µM*
CCN(CC)CCNC(=O)COc1ccc(Cl)cc1Cl | -10% | 2% | 16% | 2% | 0 | ?
CCN(CC)S(=O)(=O)c1cccc(-c2n[nH]c(=S)n2Cc2ccccc2)c1 | -2% | -3% | -23% | -1% | 3 | 0.89µM*
CS(=O)(=O)N1CCc2cc(-c3csc(NC(=O)Cc4ccccc4)n3)ccc21 | -16% | ? | 12% | -13% | 0 | 14µM*
COc1ccccc1C1CCN(C(=O)c2ccccc2)CC1 | nt | nt | 15% | nt | 5 | 25%
C=CCn1c(O)c(N=NC(=S)Nc2ccc(OC)cc2)c2ccccc21 | ? | ? | -13% | 5% | -5 | 28µM*
COc1cc2cc(C(c3nnnn3C3CCCC3)N3CCc4ccccc43)c(=O)[nH]c2cc1OC (centres undefined) | -5% | -5% | -10% | -2% | -6 | 45µM*
CN(Cc1nccs1)C(=O)CC1C(=O)NCCN1Cc1ccc(-c2ccccc2)cc1 (centres undefined) | ? | -12% | 45µM* | -10% | -17 | ?
C/C(=N/NC(=O)CNc1ccc(C)cc1)c1ccc(Cl)cc1 | ? | ? | 5% | ? | 1 | 45µM*
CSc1nccc(-c2nn(-c3ccc(C)cc3)ccc2=O)n1 | -14% | -8% | -1% | -3% | 2 | 9%
CCNC(=S)NS(=O)(=O)c1ccc(C)cc1 | 1% | 4% | ? | 4% | 1 | 32µM*
CCS(=O)(=O)Nc1ccc(Cc2ccc(NS(=O)(=O)CC)cc2)cc1 | -7% | -15% | -30% | -3% | -1 | 50µM*
CCOc1ccc(C(=O)N2CCCCC2CCN2CCOCC2)cc1 (centres undefined) | -14% | -8% | nt | 1% | nt | -1%[59 µM]
CN(C)CCn1c(=O)n(Cc2ccccc2)c(=O)c2c3c(sc21)CCCCC3 | nt | nt | -6% | nt | 2 | 50µM*
Cc1cc(C)c2[nH]c(=O)c(C(c3nnnn3C(C)(C)C)N(Cc3ccco3)CC3CCCO3)cc2c1 (centres undefined) | -5% | 6% | ? | -2% | -40* | 1%[12.7 µM]
CC(C)Sc1nc2ccccc2c(=O)[nH]1 | -8% | -4% | 25% | 8% | 2 | 6%
Cc1ccc(N=Nc2c(C)[nH]n(-c3ccccc3)c2=O)cc1Br | nt | nt | -1% | nt | -3 | 3.5µM*
SMILES | Tau ThT inhib | Tau fluor counter | Sfp PPTase inh | Tau FP inhib | Coupling enz | G9a block
CCc1ccc(Oc2c(C(F)(F)F)oc3c(CN4CCN(C)CC4)c(O)ccc3c2=O)cc1 | -6% | -16% | nt | -2% | nt | -2%[59 µM]
COc1ccc(NC(=O)CSc2nc(-c3cc(OC)c(OC)c(OC)c3)[nH]c2-c2ccc(F)cc2)cc1 | ? | 7.1µM*[quencher] | nt | 9% | nt | ?
Cc1ccc(N(CC(=O)Nc2ccc(Br)cc2)S(=O)(=O)c2cccs2)cc1 | 9% | -17% | nt | -20% | nt | 8%[59 µM]
Cc1ccc(N2C(=O)CS(=O)(=O)C23C(=O)Nc2ccccc23)cc1C (centres undefined) | -2% | -2% | nt | -9% | nt | 16µM*
CCc1ccc(-n2nc3ccc(NC(=O)c4ccc5c(c4)OCO5)cc3n2)cc1 | ? | -19% | 15% | ? | 0 | ?
O=c1[nH]c2cc3c(cc2cc1CN(Cc1nnnn1CC1CCCO1)C1CCCCC1)OCO3 (centres undefined) | -14% | -6% | -8% | 1% | 0 | ?
O=C(Nc1nc(=S)ss1)c1c(F)cccc1F | -4% | -8% | 22µM* | -9% | 1 | 18µM*
Cc1ccccc1OCc1ccc(-c2nc(C#N)c(N3CCN(c4ccccc4)CC3)o2)o1 | -5% | -19% | nt | -3% | nt | ?
O=C(/C=C/c1ccccc1Cl)c1cccnc1 | ? | 7% | 32µM* | 8% | 0 | 35µM*
Cc1ccc(-c2c(CN3CCN(c4cccc(C)c4)C(C)C3)csc2C)cc1 (centres undefined) | -3% | -7% | nt | 7% | nt | -48%[59 µM]
Cc1ccccc1Cn1c(O)c(N=NC(=S)Nc2ccccc2F)c2ccccc21 | ? | ? | 12% | 5% | -1 | 13µM*
COC(=O)c1c(NC(=O)Cc2cccs2)sc2c1CCC(C)C2 (centres undefined) | ? | -22% | 20µM* | ? | 2 | ?
O=C(CSc1ncn[nH]1)c1ccc(OC(F)F)cc1 | -18% | -7% | 2% | 3% | 3 | 25µM*
Cc1cccc(N2CCN(C(=O)c3noc4c3CCCCC4)CC2)c1C | ? | -15% | nt | 0% | nt | -1%[59 µM]
CC(C)CNC(=O)C(=O)NCC1OCCCN1S(=O)(=O)c1cccs1 (centres undefined) | nt | nt | 12% | nt | -5 | 121%
Cc1cc(-c2ccc(F)cc2)nc2cc(C(N)=O)nn12 | -27% | -19% | -23% | -4% | -2 | 56µM*
O=C(Nc1cc(Cl)ccc1-n1cncn1)c1ccc([N+](=O)[O-])o1 | nt | nt | nt | nt | nt | 50µM*
CCN(CC(=O)Nc1ccccc1OC)C(=O)c1cccc(-n2cccc2)c1 | nt | nt | 8% | nt | nt | 45µM*
Cc1ccc(C2C(=O)c3ccccc3C2=O)cc1 | nt | nt | 2% | nt | -15 | ?
